Test system: PPARa:RXRa (NR concentration 270 nM, RXRa partner concentration 90 nM)
Experiment: PBM binding z-score (relative to random genomic background probes); higher = stronger binding; sequences stand for … in GC…GCGATTGACAGCGTAGAATGAAGG
How it was run: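 Regression normalization was applied to scanned fluorescence from custom Agilent 4×180K protein-binding microarrays. Before scanning, arrays were incubated 1 h with ligand-free nuclear receptor dimers, and binding was detected with antibodies against each partner (one per run). Binding z-scores use the random background probes as reference.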

In order of falling PBM binding z-score:
1. CGTCCGAGGTCAAAGGTCAGTGAAGAGATGACGG  7.17
2. CAAACTAGGTCACGAAAGGTCAACGTCGAATGAC  6.81
3. CAAACTAGGTCACAGAGGTCAAACTCCGTGCGTA  6.69
4. CGTCTAAGGTCAAGGTCAGTGAAAGAGACTCGAA  6.43
5. ATATGTAGGTTAGGGTCATTCAAAAAGTAGGGAA  5.83
6. TTACCAAGGTGAAAGGTCGTTGAAGCACGCCTTG  5.82
7. CGAACTAGGTCACCAGGTCAGTGAAGAGGTTGGA  5.78
8. AATACAGGGTCACTAGGCCAGAGTGGGTACGAAT  5.69
9. ATATGTAGGTTAGGGTCATTAAGAAAGTAGGGAA  5.58
10. CCTACAGGGCCAAAGGTCATTGATTCCAATGCTC  5.51
11. CGAACTAGGTCAAAGGACAGTGATAGGCGACGTA  5.27
12. TAGCATAGGTCATGCGGGCCAGTATAGTGTCGGC  5.22
13. CGAACTAGGTCACCAGGACAGTTAAGAGGTTGGA  5.2
14. CGAACTAGGTCACCAAGACAGTGAAGAGGTTGGA  5.11
15. CCTACTGGGGCACGAAAGGTCATTGATTCAGTGA  4.99
16. CGAACTAGGTCACCATGACAGTGAAGAGGTTGGA  4.95
17. CGAACTAGGTCAAAGGATAGTGAAAGGCGACGTA  4.93
18. CGAACTAGGTCAAAGGACTGTGAAAGGCGACGTA  4.89
19. ATATGTTGGTTAGGGTCATTCAGAAAGTAGGGAA  4.86
20. ATATGTATGTTAGGGTCATTCAGAAAGTAGGGAA  4.84
21. CGTCCAAGGTCAATGCTAGGCCAGTGAAAGCATT  4.74
22. GATACAAGGTCAGCTAGAGGCCAGAGTATGGAAA  4.53
23. ATTTGTAGGTTATCGGGTCATTCAGTTTGCGCAT  4.47
24. CGAACTAGGTCAATGGACAGTGAAAGGCGACGTA  4.39
25. CGTCCAAGGTCAGATAGGTCAGTGAATGCCGAGT  4.33
26. CCTTCTGGGCCATTCAGAGGTCATTGATCATATG  4.02
27. CGAGCTAGGTCAAAGGACAGTGAAAGGCGACGTA  3.86
28. TAGCCTAGGTCAAGCGGGCCAGTATAGTGTCGGC  3.62
29. TCTCGGAGGACACGAAAGGTCAGAACTCGACATC  3.29
30. ATATGTAGGTTAGAGTCATTCAGAAAGTAGGGAA  2.75
31. CCTCGGAGGACACCAGGAGGTCAGAGCTGCCAGA  2.14
32. GCATATAGGTAATTCAAGGTGAAAGTCCGATTGT  1.9
33. CGAACTAGGTAACCAGGACAGTGAAGAGGTTGGA  1.66
34. GCTGCTAGGTCAGGATGGTCAGCTAACGGGTACG  1.6
35. GATACAGGGGCAAGGCCAGAGTACGCGTATTGAT  0.546
36. CCTACTGGGCCATCAGGTGATTGATATCAACGTT  0.426
37. ACTCGGAGGACAAATGTCAGAGCTACGCCAGTGA  0.306
38. AATACAGGATCACTAGGCCAGAGTAGGTACGAAT  0.128
39. CGAACTAAGTCATCCAGGACAGTGAATACATTGA  0.0393

Source: the supplement of paper PMC6555819
